Screens from PubChem BioAssay.
DAX1 inh-1 – inhibits human nuclear receptor DAX1; hit rate 0.99% among 340,000; HEK293 Gal4-DAX1 luciferase reporter, luminescence; AID 504766; P51843; inhibition, % at 6.75 µM;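 active = inhibition above the mean over all tested compounds plus 3 SD, cut at about 4.2% in these data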;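 note: inhibition shows as a rise in luminescence from relieved DAX1 repression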
Target sequence (P51843 207-470 limits assumed): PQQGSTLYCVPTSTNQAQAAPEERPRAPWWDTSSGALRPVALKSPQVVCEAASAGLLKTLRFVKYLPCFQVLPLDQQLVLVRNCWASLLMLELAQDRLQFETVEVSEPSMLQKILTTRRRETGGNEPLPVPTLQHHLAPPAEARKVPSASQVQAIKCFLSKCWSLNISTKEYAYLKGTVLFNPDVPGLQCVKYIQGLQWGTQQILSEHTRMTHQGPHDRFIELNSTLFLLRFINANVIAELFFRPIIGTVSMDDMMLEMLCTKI
ssDAF12 agonist – activators of S. stercoralis DAF-12 nuclear receptor. HEK293 ssDAF-12/GRIP1 lit1-tk-luc reporter, luminescence; % of 3 µM dafachronic acid response. activation, % at 6.8 µM. hit rate 1% among 370,000. AID 652126;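 active = activation above the mean over all tested compounds plus 3 SD, cut at about 0.9% in these data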
hgDAF12 agonist – hgDAF-12 agonism, primary luciferase screen; HEK293 GAL4-hgDAF12 UAS-luciferase reporter, agonist luminescence; normalized to butyrate control; activation, % at 6.8 µM; hit rate 1.8% among 370,000;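 active = activation above a cutoff set at the mean of all screened compounds plus 3 SD, cut at about 10% in these data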
GAA850 FXN act – activators of GAA850 frataxin (FXN) promoter. activation, % at 6 µM. HEK293 lucGAA850 FXN promoter luciferase reporter, 24 h; percent of 10 µM SAHA response. AID 540364. hit rate 0.56% among 360,000;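 active = activation above the average of all compounds screened plus 3 SD, cutoff fixed separately per campaign, cut at about 7.5% in these data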
hcDAF12 agonist – activators of H. contortus DAF-12 nuclear receptor | HEK293 hcDAF-12 lit1-tk-luc reporter, luminescence; 0% DMSO, 100% Δ7-dafachronic acid | AID 652067 | hit rate 1.4% among 370,000 | activation, % at 6.8 µM;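 active = activation above the mean of all tested compounds plus 3 SD, cut at about 5.5% in these data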
DAX1 inh-2 – inhibitors of DAX1 repression of SF-1 activated StAR promoter; hit rate 1.1% among 370,000; HEK293T StAR-luciferase reporter, SF-1/DAX-1 repression relief; inhibition, % at 6.8 µM;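 active = inhibition above the mean over all tested compounds plus 3 SD, cut at about 3.6% in these data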;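 note: higher inhibition means more luminescence from relief of DAX-1 repression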
Of the large screens only hits and unclear results are named; the others gave an inactive call; ! = a repeat was not active. The list is not random: actives were taken first. Their share in the collection is about 4.5%.

N#C/C(Cn1c[n+](NC(=O)Nc2ccccc2)cn1)=N/O	DAX1 inh-1 4.7
CC(C)c1ccccc1NC(=O)COC(=O)COc1ccccc1[N+](=O)[O-]	ssDAF12 agonist 1.9
O=c1c2cc3cccnc3nc2ncn1Cc1cccs1	none (no result: DAX1 inh-1, GAA850 FXN act)
CC1(C)Cc2c(cnn2-c2ccc(F)cc2)C(NC(=O)C(C)(C)O)C1 (stereo unspecified)	none
Fc1ccc(-c2csc(/C=C/c3ccc4c(c3)OCO4)n2)cc1	ssDAF12 agonist 1.1
Cn1c(-c2ccccc2)cccc1=O	ssDAF12 agonist 1.3
Cc1cccc(NC(=O)c2ccc(NCCc3ccccc3)c([N+](=O)[O-])c2)c1	none
Cc1cc(NS(=O)(=O)c2ccc(NC(=O)c3oc4ccccc4c3C)cc2)no1	ssDAF12 agonist 0.9
O=C(O)c1cccc(NC(=O)c2cccc(S(=O)(=O)N3CCc4ccccc43)c2)c1	DAX1 inh-1 4.6
OC(c1ccccc1)c1nc(-c2ccc3c(c2)OCO3)cs1 (stereo unspecified)	hgDAF12 agonist 13 (no result: DAX1 inh-1)
CC1=C(C(=O)Nc2ccc(C)cc2C)C(c2ccc(Cl)cc2)n2nc(C(=O)OC(C)C)nc2N1 (stereo unspecified)	DAX1 inh-1 4.4
CC(=O)c1ccc(NC(=O)NC2CCCCN(Cc3cccc(Cl)c3)C2=O)cc1 (stereo unspecified)	none (no result: DAX1 inh-1, GAA850 FXN act)
Cc1cc(N2CCNC[C@H]2C)ccc1N1C[C@@H](C)O[C@@H](C)C1	none (no result: DAX1 inh-1, GAA850 FXN act)
CCC(NC(=O)c1cc(COc2ccc(OC)cc2Cl)on1)c1ccncc1 (stereo unspecified)	none
Cc1cccc(C(=O)NC2CCN(S(=O)(=O)c3ccccc3F)CC2)c1	DAX1 inh-1 4.3
Nc1ccc(S(=O)(=O)NCc2ccccn2)cc1	none
COc1ccc(CCNC(=O)C/C(C)=N/NC(=O)c2cnccn2)cc1	DAX1 inh-2 4.2
COc1ccccc1-c1nc(NC(C)=O)n[nH]1	ssDAF12 agonist 1.8 (no result: DAX1 inh-1, GAA850 FXN act)
COc1cc(C=NNc2ccccc2)ccc1OC(=O)c1ccccc1	none
CCOC(=O)CC[C@H]1CC[C@]2(CCCN(C(=O)C3CCCC3)C2)O1	none (no result: DAX1 inh-1, GAA850 FXN act)
NNC(=O)c1ccc(Cn2cc(Br)cn2)o1	DAX1 inh-1 4.5
CSc1ccc(/C=N/NC(=O)c2ccc(C)c(C)c2)cc1	none
Cc1cccc(NC(=S)N=Nc2c(O)n(CN3CCOCC3)c3ccccc23)c1C	none
CC/C=C\[C@H](O)[C@H](O)C1=C(C)C(=O)[C@]2(O1)C(=O)N[C@@](OC)(C(=O)c1ccccc1)[C@@H]2O	none (no result: DAX1 inh-1, GAA850 FXN act)
CC(C)c1ccc(NC(=O)c2ccccc2NC(=O)C2CCCCC2C(=O)O)cc1 (stereo unspecified)	DAX1 inh-1 5.4
COc1ccc(CNC(=O)CSc2ccsc2[N+](=O)[O-])cc1	ssDAF12 agonist 1.3
O=C(Cc1c(F)cccc1Cl)NCc1cccnc1	hcDAF12 agonist 5.6
COc1cc(OC)c(NC2c3ccccc3C(=O)N2c2cc(C)ccn2)cc1Cl (stereo unspecified)	hgDAF12 agonist 11.7, DAX1 inh-2 3.6
Clc1cccc(-c2csc(Nc3cccnc3)n2)c1	hcDAF12 agonist 5.8
COC(=O)C1CN(Cc2ccccc2)CCS(=O)(=O)N1Cc1ccc(Cl)cc1 (stereo unspecified)	none (no result: DAX1 inh-1, GAA850 FXN act)
CCCCCC[C@H](CC)CN(C(=O)Oc1ccccc1)c1ccccc1	none (no result: DAX1 inh-1, GAA850 FXN act)
CCN=C1SC(CC(N)=O)C(=O)N1CC (stereo unspecified)	none
COc1cccc2c1[C@H](/C=C/c1ccccc1)[C@@H]([C@H](O)COC(C)=O)OC2	none (no result: DAX1 inh-1, GAA850 FXN act)
CCOC(=O)CC(=O)CSc1nc2cc(C)ccc2cc1C	hcDAF12 agonist 6.4
C[C@@H]1CCN(C2CC2)S(=O)(=O)c2ccc(N3CCC[C@@H]3CO)cc2O1	none (no result: DAX1 inh-1, GAA850 FXN act)
CCOC(=O)c1ccc(N/C=C/C(=O)c2ccccc2)cc1	hgDAF12 agonist 12.0
Nc1nc2n(n1)C(c1cccs1)CC(c1ccccc1)N2 (stereo unspecified)	none
O=C(COCc1ccccc1)N1CC[C@H]2[C@H](CCCN2Cc2ccc(F)cc2)C1	none (no result: DAX1 inh-1, GAA850 FXN act)
CCNC(=O)C1(C)CCCN(Cc2cc3ccccc3o2)C1 (stereo unspecified)	none (no result: DAX1 inh-1)
CC1(C)CC(NCCC(c2ccccc2)c2ccco2)CCO1 (stereo unspecified)	DAX1 inh-1 8.2
Cc1ccc(CN2CCCCC(NC(=O)c3ccc(F)cc3)C2=O)cc1 (stereo unspecified)	none (no result: DAX1 inh-1, GAA850 FXN act)
O=C(CCNC(=O)c1ccccc1Cl)Nc1ccc(Br)c(C(F)(F)F)c1	ssDAF12 agonist 19.4
O=C(O)COc1ccccc1C=NNC(=O)Cc1cc(=O)[nH][nH]1	none (no result: DAX1 inh-1, GAA850 FXN act)
Cc1ccc(NC(=O)CSc2nc3c([nH]c4ccccc43)c(=O)n2C)cc1	none
O=C(Nc1ccccc1C(F)(F)F)c1cc(-c2ccccc2O)on1	hgDAF12 agonist 12
Cn1c(SCc2ccc(C(C)(C)C)cc2)nnc1-c1ccco1	none (no result: DAX1 inh-1, GAA850 FXN act)
O=C(CSc1nc2c([nH]c3ccccc32)c(=O)n1-c1ccccc1)N1CCOCC1	hcDAF12 agonist 6.0
O=C(/C=C/c1ccco1)Nc1scc(-c2ccccc2)c1C(=O)O	none
O=C(Nc1ccc(NC(=O)c2ccco2)cc1)c1ccco1	DAX1 inh-2 4.4
Brc1ccc(-c2cn3c(n2)SCC3)cc1	hgDAF12 agonist 11
Cc1cccc(C(=O)N2CCN(c3ccc(N4CCOCC4)nn3)CC2)c1	DAX1 inh-1 4.4, ssDAF12 agonist 2.2
CC(C)c1ccc(/C=C/C(=O)N2CCOCC2)cc1	DAX1 inh-1 6.2, ssDAF12 agonist 0.9
CCOC(=O)c1ccc(N/C=C/C(=O)C(C)(C)C)cc1	hgDAF12 agonist 13.1
O=C(COc1ccc(S(=O)(=O)N2CCc3ccccc32)cc1Cl)NCc1ccccn1	ssDAF12 agonist 0.9
O=C1c2ccccc2C(Nc2ccc(Cl)cn2)N1c1ccccn1 (stereo unspecified)	none
COc1ccc(C(C(=O)N(C)C2CCCC2)N(Cc2ccc(F)cc2)C(=O)c2ccc3ccccc3c2)cc1OC (stereo unspecified)	none (no result: DAX1 inh-1, GAA850 FXN act)
COC(=O)[C@]12C[C@H](CC(=O)NCCc3ccccc3OC)C(=O)N(Cc3ccc(Cl)cc3Cl)C1=C[C@H](COCc1ccccc1)O[C@@H]2C	none (no result: DAX1 inh-1, GAA850 FXN act)
O=C(NCCCc1ccccc1)[C@H](Cc1ccccc1)NC1(C(=O)NCCc2c[nH]c3ccccc23)CCOCC1	none (no result: DAX1 inh-1, GAA850 FXN act, DAX1 inh-2)
CC(C)C[C@H]1COc2cc(Br)ccc2S(=O)(=O)N1Cc1cn(Cc2ccc(C(F)(F)F)cc2)nn1	none (no result: DAX1 inh-1, GAA850 FXN act)
Cc1ccc(C(=O)Nc2nc(=O)[nH]s2)cc1	DAX1 inh-1 4.4!
CCCNC(=O)C1(C)CCN(Cc2ccc(-n3ccnc3)cc2)C1 (stereo unspecified)	none (no result: DAX1 inh-1)
Oc1c(CN2CCN(c3ccccn3)CC2)cc(Cl)c2cccnc12	GAA850 FXN act 10 (no result: ssDAF12 agonist, hgDAF12 agonist, hcDAF12 agonist, DAX1 inh-2)
